Consider 22 molecules from the supplement of paper PMC7156485.

Common to all, as to settings: concentration: 10 µM; 24 h
Assay [1] concerns HCC1569. Kind of assay: cell number relative to DMSO (% of DMSO); higher = more cells (less growth inhibition / toxicity). The essentials:
(§1)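 Using 384-well plates with 800 cells per well in RPMI plus 10% FBS, HCC1569 and TDF cells were exposed to compounds at 10 µM, in triplicate, for 24 h at 37 °C. Imaging of six fields per well at ×10 followed H1.0 and DAPI staining. The reported quantity, H1.0 nuclear intensity or cell number, is a median of replicates given as percent of the plate control, and HCC1569 values were smoothed for positional effects.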

For assay [2], the system named is TDF. The assay is described as above. The essentials:
as §1

Assay [3] has as its system TDF. The assay is described as follows: H1.0 immunofluorescence intensity relative to DMSO (% of DMSO); higher = stronger H1.0 induction, active = 120 or more. The essentials:
as §1

Assay [4] has as its system HCC1569. Kind of assay: H1.0 immunofluorescence intensity relative to DMSO (% of DMSO); higher = stronger H1.0 induction, active = 140 or more. The essentials: as §1
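Wherever H1.0 immunofluorescence intensity relative to DMSO is given: TDF is a line of transformed human dermal fibroblasts of mesenchymal origin.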
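Wherever cell number relative to DMSO is given: TDF denotes transformed human dermal fibroblasts of mesenchymal origin.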

Turning to `CCCCCC(=O)C=CC=CCC=CCC=CCCCC(=O)O` [15-Ketoeicosatetraenoic acid], the figures for the cell number in assay [1] and in assay [2] were 99.5 and 102, respectively. In addition, the H1.0 immunofluorescence intensity in assay [3] was 94 (inactive); in assay [4], 86.9 (inactive).
For `CC(C)NCC(O)COc1ccc(CCOCC2CC2)cc1.Cl` (stereo not drawn) [Betaxolol hydrochloride], the cell number was 102 in assay [1] and 122 in assay [2]. The values for the H1.0 immunofluorescence intensity in assay [3] and in assay [4] were 95.4 (inactive) and 89.4 (inactive), respectively.
In the same order, the values of `COc1ccc(CC(=O)NC(N=C(NC#N)Nc2cccc3ncccc23)C(C)(C)C)cc1OC` (stereo not drawn) are 99.9, 107, 93.5 (inactive) and 96.8 (inactive).
As for `NC(=O)C1=CN(C2OC(COP(=O)([O-])OP(=O)([O-])OCC3OC(n4cnc5c(N)ncnc54)C(OP(=O)([O-])[O-])C3O)C(O)C2O)C=CC1.[Na+].[Na+].[Na+].[Na+]` (stereo not drawn) [NADPH tetrasodium], the cell number is 103 in assay [1] and 102 in assay [2]. For the same molecule, the H1.0 immunofluorescence intensity in assay [3] was 96.9 (inactive); in assay [4], 99.1 (inactive).
For `C=CC1CN2CCC1CC2C(O)c1ccnc2ccc(OC)cc12.C=CC1CN2CCC1CC2C(O)c1ccnc2ccc(OC)cc12.O=S(=O)(O)O` (stereo not drawn) [Quinine sulfate] the same measures were 102, 97.8, 92.8 (inactive) and 100 (inactive).
`Nc1nc2ccccc2c2ccccc12` [6-phenanthridinamine]: the cell number in assay [1] came out at 88.1; in assay [2], 64.8. For the same molecule, the results for the H1.0 immunofluorescence intensity in assay [3] and in assay [4] were 97.8 (inactive) and 117 (inactive), respectively.
For `Cc1nnc(SCC2=C(C(=O)[O-])N3C(=O)C(NC(=O)Cn4cnnn4)C3SC2)s1.[Na+]` (stereo not drawn) [Cefazolin sodium] the same measures were 101, 116, 87.2 (inactive) and 89.5 (inactive).
In the same order, the values of `CCCOc1cc2c(cc1\C(C)=C/C=C/C(C)=C/C(=O)O)C(C)(C)CCC2(C)C` are 97.9, 107, 90.3 (inactive) and 95.9 (inactive).
In the same order, the values of `O=C(C=Cc1ccc(O)cc1)CC(=O)C=Cc1ccc(O)cc1` [Bis demethoxycurcumin] are 83.7, 95.1, 96 (inactive) and 94.4 (inactive).
For `O=C(O)c1cn(C2CC2)c2cc(N3CCNCC3)c(F)cc2c1=O` [Ciprofloxacin], the cell number in assay [1] was found to be 105; in assay [2] it was 107. For the same molecule, the figures for the H1.0 immunofluorescence intensity in assay [3] and in assay [4] were 91.7 (inactive) and 102 (inactive), respectively.
In the same order, the values of `CC1=CCC2(C)CCC(O)(C(C)C)C2C(OC(=O)c2ccc(O)cc2)C1` (stereo not drawn) [Ferutinin] are 102, 102, 97.8 (inactive) and 107 (inactive).
In the same order, the values of `O=C(CO)N1CCC(c2[nH]nc(-c3ccc(Cl)cc3)c2-c2ccncn2)CC1` are 93.2, 105, 91.3 (inactive) and 96 (inactive).
For the molecule `CCCCCCCCCCCCCCCCn1cc[n+](Cc2ccccc2)c1C.[I-]`, the values for the cell number in assay [1] and in assay [2] were 99.1 and 103, respectively. Moreover, the H1.0 immunofluorescence intensity is 103 (inactive) in assay [3] and 106 (inactive) in assay [4].
In the same order, the values of `CC(C)NCC(O)COc1cccc2ccccc12.Cl` [(S)-Propranolol hydrochloride] are 74.5, 95.9, 87.7 (inactive) and 230 (active).
With `CC(=O)NCCc1c[nH]c2ccc(O)cc12` [N-Acetyl-5-hydroxytryptamine], the cell number in assay [1] and in assay [2] was 101 throughout. In addition, the H1.0 immunofluorescence intensity in assay [3] is 93.3 (inactive); in assay [4], 87.2 (inactive).
For the molecule `CN(C)CC=C(c1ccc(Br)cc1)c1cccnc1.Cl.Cl` [Zimelidine dihydrochloride], the cell number in assay [1] worked out at 99; in assay [2], 86.6. In addition, the H1.0 immunofluorescence intensity is 107 (inactive) in assay [3] and 116 (inactive) in assay [4].
In the same order, the values of `Cc1c(Cl)cccc1Nc1ccccc1C(=O)O` [Tolfenamic acid] are 105, 105, 104 (inactive) and 95 (inactive).
In the same order, the values of `CCCc1cc(=O)oc2c(C(=O)N3CCCc4ccccc43)c(OC)cc(OC)c12` are 55.5, 46.1, 108 (inactive) and 159 (active).
For `C=C1C(=CC=C2CCCC3(C)C2CCC3C(C)CCCC(C)(C)O)CC(O)CC1O` (stereo not drawn) [Calcitriol] the same measures were 102, 100, 98.2 (inactive) and 112 (inactive).
Regarding `CCC(CO)Nc1nc(NCc2ccccc2)c2ncn(C(C)C)c2n1` (stereo not drawn) [Roscovitine], the cell number in assay [1] was 93.4; in assay [2], 99. In addition, the H1.0 immunofluorescence intensity in assay [3] was 93.9 (inactive); in assay [4], 103 (inactive).
Regarding `COc1cc2nc(N3CCN(C(=O)C4CCCO4)CC3)nc(N)c2cc1OC.Cl` (stereo not drawn) [Terazosin hydrochloride], the figures for the cell number in assay [1] and in assay [2] were 100 and 95.1, respectively. In addition, the values for the H1.0 immunofluorescence intensity in assay [3] and in assay [4] were 92.6 (inactive) and 102 (inactive), respectively.
On to `COc1ccc(C(=O)Nc2sc3c(c2C(N)=O)CCCC3)cc1OC` [Flt-3 Inhibitor], for which the cell number in assay [1] was found to be 96.7; in assay [2], 105. In addition, the H1.0 immunofluorescence intensity was 94.7 (inactive) in assay [3] and 119 (inactive) in assay [4].
